{"source": "PubChem BioAssay (NCI)", "note": "The panel holds about 83,000 compounds, 20% with a hit somewhere; the sample as a whole holds those more often.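 Cells were grown in 96-well plates and exposed to the test compound at a single concentration for 48 hours; results are reported as percent growth, with values below 10 considered active.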 The source made the active and inactive calls.", "data": [{"test_system": "NCI-H226 lung", "assay": "NCI-60 one-dose screen, 48 h (100 = growth as untreated, 0 = no growth, -100 = all killed)", "conditions": "10 µM", "values": [{"molecule": "COc1ccc(-c2ccccc2)cc1C(=O)c1ccc(-c2ccccc2)cc1", "growth": "88.2% (inactive)"}, {"molecule": "O=C1CC[C@@H](C(=O)N[C@H]2CSSC[C@@H](C(=O)N/C=C/c3ccc(O)cc3)NC(=O)[C@H](Cc3ccccc3)NC(=O)[C@@H]3CCCN3C(=O)[C@@H]3CCCN3C2=O)N1", "growth": "93.5% (inactive)"}, {"molecule": "COc1ccc2nc(C)cc(Nc3ccc(Cl)cc3)c2c1", "growth": "99.9% (inactive)"}, {"molecule": "CC(=O)OC1Oc2ccccc2-c2oc(=O)c(-c3cc(=O)oc4cc(O)ccc34)cc21", "note": "(stereo unspecified)", "growth": "91.5% (inactive)"}, {"molecule": "O=C(NCCc1nccs1)c1cnc2c(S)cccc2c1", "growth": "46.1% (inactive)"}, {"molecule": "COc1ccccc1Cn1cc2c(c1-c1ccccc1)CCc1cnoc1-2", "growth": "59.9% (inactive)"}, {"molecule": "FC(F)(F)c1ccc(-c2cnc(Cl)nc2NC2CCCCCC2)cc1", "growth": "42.1% (inactive)"}, {"molecule": "C[C@]12CC[C@H]3[C@@H](CCC4=CC(=O)CC[C@@]43C)[C@@H]1CC[C@@H]2c1csc(N)n1", "growth": "60.1% (inactive)"}, {"molecule": "COc1ccc(COC(=O)CC(C)C)cc1", "growth": "95.1% (inactive)"}, {"molecule": "CCOC(=O)c1cc2c(n1Cc1ccccc1)-c1oncc1CC2", "growth": "84.4% (inactive)"}, {"molecule": "CCCCCCCCCCCCCCCCCBr", "growth": "94.9% (inactive)"}, {"molecule": "CS(=O)(=O)Nc1ccc([N+](=O)[O-])cc1Oc1ccccc1", "growth": "96% (inactive)"}, {"molecule": "Oc1ccccc1-c1nnc(Cn2c(Cc3cccc4ccccc34)nc3ccccc32)o1", "growth": "93.1% (inactive)"}, {"molecule": "O=NN(CC(=O)N/N=C/C=C\\c1ccccc1)CC(=O)N/N=C/C=C/c1ccccc1", "growth": "90.7% (inactive)"}, {"molecule": "O=C(OCc1ncc(-c2ccc(C(F)(F)F)cc2)c(NC2CCCCCC2)n1)c1c(F)c(F)c(F)c(F)c1F", "growth": "77.7% (inactive)"}, {"molecule": "Cc1cc(O)c(C2=NN(c3ccc(S(N)(=O)=O)cc3)C(c3ccc(N(C)C)cc3)C2)c(C)c1Cl", "note": "(stereo unspecified)", "growth": "88.8% (inactive)"}, {"molecule": "C=CCNC(=S)NN", "growth": "106% (inactive)"}, {"molecule": "O=C(Nc1ccc(OS(=O)(=O)Cc2ccccc2)cc1)C12CC3CC(CC(C3)C1)C2", "growth": "90.3% (inactive)"}, {"molecule": "Cc1cc(C(C)(C)CC(C)(C)C)ccc1OCCOCC[N+](C)(C)Cc1ccccc1", "growth": "-18% (active)"}, {"molecule": "Oc1cc(O)c(Br)cc1Br", "growth": "103% (inactive)"}, {"molecule": "C/C(=N/NC(=O)c1sc(=S)n(C)c1N)c1cc2cc(Cl)ccc2o1", "growth": "102% (inactive)"}, {"molecule": "CCOC(=O)CSC(=S)SCC(=O)OCC", "growth": "106% (inactive)"}, {"molecule": "Cc1c(C(=O)N[C@H](CO)Cc2ccccc2)[nH]c2ccc(Cl)cc2c1=O", "growth": "120% (inactive)"}, {"molecule": "Cc1ccc2c(c1)-c1cc(C)nn1-c1ccc(C#N)cc1O2", "growth": "75.4% (inactive)"}, {"molecule": "CCOC(=O)c1cc(-c2ccccc2)nc(N)n1", "growth": "89.5% (inactive)"}, {"molecule": "COc1cccc2c1O/C(=C\\c1ccc([N+](=O)[O-])s1)C2=O", "growth": "97.1% (inactive)"}, {"molecule": "CCN(CC)CC(O)CNc1ccnc2cc(Cl)c(Cl)cc12", "note": "(stereo unspecified)", "growth": "84.9% (inactive)"}, {"molecule": "N#C/C(=C\\N1C(=O)/C(=C/c2cccc([N+](=O)[O-])c2)SC1=S)c1nc2ccccc2s1", "growth": "77.2% (inactive)"}, {"molecule": "COc1cc(/C=C/C(=O)c2cc(-c3ccccc3)ccc2O)cc(OC)c1OC", "growth": "93.4% (inactive)"}, {"molecule": "Cc1cccc2c(Nc3ccc(NS(C)(=O)=O)cc3)c3ccc([N+](=O)[O-])cc3nc12", "growth": "-20.8% (active)"}, {"molecule": "COc1ccc(/C=C2\\SC(=S)N(CCCN3CCOCC3)C2=O)c(OC)c1", "growth": "-99.3% (active)"}, {"molecule": "Oc1ccc(/C=N\\Nc2ccccn2)c(O)c1", "growth": "41.7% (inactive)"}, {"molecule": "O=C(NCCCl)c1cc(Cl)cc(Cl)c1", "growth": "102% (inactive)"}, {"molecule": "O=S(=O)(NCCO)c1ccc(OCCOc2ccc(S(=O)(=O)NCCO)cc2)cc1", "growth": "91.3% (inactive)"}, {"molecule": "CCCCCCCCCCCCc1ccc(C(=O)/C=C/C(=O)O)cc1", "growth": "121% (inactive)"}, {"molecule": "CCOC(=O)/C(C#N)=C(/C)C1CC1", "growth": "95.7% (inactive)"}, {"molecule": "O=C1CC(c2cccc(-c3cccnc3)c2)=Nc2ccc(Br)cc2N1", "growth": "27.8% (inactive)"}, {"molecule": "COc1cc(NS(C)(=O)=O)ccc1Nc1c2ccc(Cl)cc2nc2c(OC)cccc12", "growth": "-37.4% (active)"}]}, {"test_system": "NCI-H322M lung", "assay": "NCI-60 one-dose screen, 48 h (100 = growth as untreated, 0 = no growth, -100 = all killed)", "conditions": "10 µM", "values": [{"molecule": "COc1ccc(-c2ccccc2)cc1C(=O)c1ccc(-c2ccccc2)cc1", "growth": "75.5% (inactive)"}, {"molecule": "O=C1CC[C@@H](C(=O)N[C@H]2CSSC[C@@H](C(=O)N/C=C/c3ccc(O)cc3)NC(=O)[C@H](Cc3ccccc3)NC(=O)[C@@H]3CCCN3C(=O)[C@@H]3CCCN3C2=O)N1", "growth": "108% (inactive)"}, {"molecule": "COc1ccc2nc(C)cc(Nc3ccc(Cl)cc3)c2c1", "growth": "95.1% (inactive)"}, {"molecule": "CC(=O)OC1Oc2ccccc2-c2oc(=O)c(-c3cc(=O)oc4cc(O)ccc34)cc21", "note": "(stereo unspecified)", "growth": "89.2% (inactive)"}, {"molecule": "O=C(NCCc1nccs1)c1cnc2c(S)cccc2c1", "growth": "29.7% (inactive)"}, {"molecule": "COc1ccccc1Cn1cc2c(c1-c1ccccc1)CCc1cnoc1-2", "growth": "35.1% (inactive)"}, {"molecule": "FC(F)(F)c1ccc(-c2cnc(Cl)nc2NC2CCCCCC2)cc1", "growth": "71.1% (inactive)"}, {"molecule": "C[C@]12CC[C@H]3[C@@H](CCC4=CC(=O)CC[C@@]43C)[C@@H]1CC[C@@H]2c1csc(N)n1", "growth": "110% (inactive)"}, {"molecule": "COc1ccc(COC(=O)CC(C)C)cc1", "growth": "101% (inactive)"}, {"molecule": "CCOC(=O)c1cc2c(n1Cc1ccccc1)-c1oncc1CC2", "growth": "60.4% (inactive)"}, {"molecule": "CCCCCCCCCCCCCCCCCBr", "growth": "94.6% (inactive)"}, {"molecule": "CS(=O)(=O)Nc1ccc([N+](=O)[O-])cc1Oc1ccccc1", "growth": "103% (inactive)"}, {"molecule": "Oc1ccccc1-c1nnc(Cn2c(Cc3cccc4ccccc34)nc3ccccc32)o1", "growth": "84.4% (inactive)"}, {"molecule": "O=NN(CC(=O)N/N=C/C=C\\c1ccccc1)CC(=O)N/N=C/C=C/c1ccccc1", "growth": "91.2% (inactive)"}, {"molecule": "O=C(OCc1ncc(-c2ccc(C(F)(F)F)cc2)c(NC2CCCCCC2)n1)c1c(F)c(F)c(F)c(F)c1F", "growth": "87.6% (inactive)"}, {"molecule": "Cc1cc(O)c(C2=NN(c3ccc(S(N)(=O)=O)cc3)C(c3ccc(N(C)C)cc3)C2)c(C)c1Cl", "note": "(stereo unspecified)", "growth": "97.6% (inactive)"}, {"molecule": "C=CCNC(=S)NN", "growth": "82.4% (inactive)"}, {"molecule": "O=C(Nc1ccc(OS(=O)(=O)Cc2ccccc2)cc1)C12CC3CC(CC(C3)C1)C2", "growth": "95.3% (inactive)"}, {"molecule": "Cc1cc(C(C)(C)CC(C)(C)C)ccc1OCCOCC[N+](C)(C)Cc1ccccc1", "growth": "20.6% (inactive)"}, {"molecule": "Oc1cc(O)c(Br)cc1Br", "growth": "91.8% (inactive)"}, {"molecule": "C/C(=N/NC(=O)c1sc(=S)n(C)c1N)c1cc2cc(Cl)ccc2o1", "growth": "88.1% (inactive)"}, {"molecule": "CCOC(=O)CSC(=S)SCC(=O)OCC", "growth": "118% (inactive)"}, {"molecule": "Cc1c(C(=O)N[C@H](CO)Cc2ccccc2)[nH]c2ccc(Cl)cc2c1=O", "growth": "108% (inactive)"}, {"molecule": "Cc1ccc2c(c1)-c1cc(C)nn1-c1ccc(C#N)cc1O2", "growth": "81.5% (inactive)"}, {"molecule": "CCOC(=O)c1cc(-c2ccccc2)nc(N)n1", "growth": "99% (inactive)"}, {"molecule": "COc1cccc2c1O/C(=C\\c1ccc([N+](=O)[O-])s1)C2=O", "growth": "82% (inactive)"}, {"molecule": "CCN(CC)CC(O)CNc1ccnc2cc(Cl)c(Cl)cc12", "note": "(stereo unspecified)", "growth": "92.1% (inactive)"}, {"molecule": "N#C/C(=C\\N1C(=O)/C(=C/c2cccc([N+](=O)[O-])c2)SC1=S)c1nc2ccccc2s1", "growth": "92.9% (inactive)"}, {"molecule": "COc1cc(/C=C/C(=O)c2cc(-c3ccccc3)ccc2O)cc(OC)c1OC", "growth": "86.1% (inactive)"}, {"molecule": "Cc1cccc2c(Nc3ccc(NS(C)(=O)=O)cc3)c3ccc([N+](=O)[O-])cc3nc12", "growth": "36.4% (inactive)"}, {"molecule": "COc1ccc(/C=C2\\SC(=S)N(CCCN3CCOCC3)C2=O)c(OC)c1", "growth": "111% (inactive)"}, {"molecule": "Oc1ccc(/C=N\\Nc2ccccn2)c(O)c1", "growth": "-5.61% (active)"}, {"molecule": "O=C(NCCCl)c1cc(Cl)cc(Cl)c1", "growth": "98.2% (inactive)"}, {"molecule": "O=S(=O)(NCCO)c1ccc(OCCOc2ccc(S(=O)(=O)NCCO)cc2)cc1", "growth": "90.4% (inactive)"}, {"molecule": "CCCCCCCCCCCCc1ccc(C(=O)/C=C/C(=O)O)cc1", "growth": "116% (inactive)"}, {"molecule": "CCOC(=O)/C(C#N)=C(/C)C1CC1", "growth": "112% (inactive)"}, {"molecule": "O=C1CC(c2cccc(-c3cccnc3)c2)=Nc2ccc(Br)cc2N1", "growth": "67.2% (inactive)"}, {"molecule": "COc1cc(NS(C)(=O)=O)ccc1Nc1c2ccc(Cl)cc2nc2c(OC)cccc12", "growth": "57.5% (inactive)"}]}]}
